Data published in PubChem BioAssay AID1159580 (chemical genetic matrix, 2015).
Among all 5,500 compounds or so, about 2,000 (36%) were called active. About 18% were inconclusive and are not listed. No stated cut-off is given here; in the data, active means normalized growth mostly below about 0.91 (no sharp cut-off); inconclusive means no clear call, values can overlap the other calls; inactive means mostly above about 0.92. The list shows a part of the results.

Test: chemical genetic growth profiling, strain panel (AID 1159580);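 further: tested at 20 µM; growth read once vehicle control cultures reached saturation at 30 °C; 1 = growth at the plate median or of vehicle wells; lower values mean less growth of the strain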
Settings: S. cerevisiae deletion strains, growth OD

Measured: normalized growth

O=C(O)CP(=O)(O)O
inactive: locus YAL040C, strain CLN3, hits give low values 1 | locus YCL061C, strain MRC1 (second series), hits give low values 1 | locus YDR363W, strain ESC2, hits give low values 1.01 | locus YER002W, strain NOP16, hits give low values 1.01 | locus YGR229C, strain SMI1, hits give low values 1.02 | locus YNL175C, strain NOP13, hits give low values 1.02 | locus YNL197C, strain WHI3, hits give low values 1.01 | locus YNL224C, strain SQS1, hits give low values 0.993 | locus YNL322C, strain KRE1, hits give low values 1.01 | locus YOR083W, strain WHI5 (second series), hits give low values 1.01
